This is part of a sample that, as a whole, favours compounds with a hit. Of some 79,000 tested, about 15% had one in any assay. A number with no mark means an inactive call. Active and inactive are the calls of the source. No stated cut-off is given here; in the data, active means growth inhibition above about 70%; inactive means the rest.
Tests used:
[1] = NCI Yeast Anticancer Drug Screen. Data for the rad50 strain (AID 155);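 further: 0% = growth of vehicle-only cultures of the same strain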; conditions: S. cerevisiae rad50 strain growth inhibition, stronger effect = higher value
In short: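 Inhibition values express reduced yeast growth in compound-treated cultures relative to vehicle-treated controls.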

[2] = NCI Yeast Anticancer Drug Screen. Data for the mec2-1 strain (AID 157); conditions: S. cerevisiae mec2-1 strain, stronger effect = higher value
In short: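 Using mec2-1 yeast: add compound, measure growth, express inhibition versus vehicle-treated cultures.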

[3] = NCI Yeast Anticancer Drug Screen. Data for the sgs1 mgt1 strain (AID 161);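 further: 0% = growth of cultures given vehicle only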; conditions: S. cerevisiae sgs1 mgt1 strain, stronger effect = higher value
In short: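 Percent growth inhibition was derived by comparing compound-exposed mutant yeast with vehicle-exposed cultures. The strain carries alterations in DNA damage repair.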

[4] = NCI Yeast Anticancer Drug Screen. Data for the cln2 rad14 strain (AID 165);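 further: 0% = growth equal to vehicle treated cultures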; conditions: S. cerevisiae cln2 rad14 strain, stronger effect = higher value
In short: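 Yeast strain cln2 rad14, bearing defects in cell cycle control and DNA repair, serves as the test system; values reflect growth inhibition compared with vehicle.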

[5] = NCI Yeast Anticancer Drug Screen. Data for the bub3 strain (AID 167); conditions: S. cerevisiae bub3 mutant strain, stronger effect = higher value
In short: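 Steps: expose the mutant yeast strain to compound; grow alongside vehicle-treated cultures; measure growth; express inhibition against the vehicle cultures.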

[6] = NCI Yeast Anticancer Drug Screen. Data for the mlh1 rad18 strain (AID 175); conditions: S. cerevisiae mlh1 rad18 strain growth inhibition, stronger effect = higher value
In short: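 Steps: expose repair-defective yeast to compound; measure growth; express inhibition against vehicle-treated controls.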

[7] = at 5.0 µM (retest, dose inferred, filed as 0.5)
[8] = at 50.0 µM (retest, dose inferred, filed as 5.0)

| SMILES | growth inhibition [1, 7] | growth inhibition [1, 8] | growth inhibition ([1]; at 50.0 µM) | growth inhibition [2, 7] | growth inhibition [2, 8] | growth inhibition ([2]; at 50.0 µM) | growth inhibition [3, 7] | growth inhibition [3, 8] | growth inhibition ([3]; at 50.0 µM) | growth inhibition [4, 7] | growth inhibition [4, 8] | growth inhibition ([4]; at 50.0 µM) | growth inhibition [5, 7] | growth inhibition [5, 8] | growth inhibition ([5]; at 50.0 µM) | growth inhibition [6, 7] | growth inhibition [6, 8] | growth inhibition ([6]; at 50.0 µM) |
| --- | --- | --- | --- | --- | --- | --- | --- | --- | --- | --- | --- | --- | --- | --- | --- | --- | --- | --- |
| CC(C)CCC(=O)OC1CCC2(C)C(=CCC3C2CCC2(C)C(O)CCC32)C1 (configuration not stated) | 16% | 23% | 42% | -2% | 5% | -1.95% | 5% | 27% | 36.4% | 0% | 5% | 19.2% | 2% | 15% | 3.95% | -2% | 43% | 72.6% (active) |
| Cc1cc2c(cc1O)C(C)(C)CCC2(C)C | 8% | 70% (active) | -6.9% | -1% | 77% (active) | 97.2% (active) | 1% | 78% (active) | 47.9% | 9% | 90% (active) | 52.8% | 0% | 83% (active) | 96.8% (active) | -2% | 62% | 97.3% (active) |
| O=P(c1ccccc1)(c1ccccc1)c1ccccc1.[Cl][Sn]([c]1ccccc1)([c]1ccccc1)[c]1ccccc1 | 99% (active) | 98% (active) | 99.6% (active) | 97% (active) | 98% (active) | 99.7% (active) | 99% (active) | 99% (active) | 99.7% (active) | 99% (active) | 98% (active) | 99.1% (active) | 99% (active) | 98% (active) | 99.3% (active) | 99% (active) | 99% (active) | 99.5% (active) |
| CC(C)c1ccccc1OP(=S)(S)Oc1ccccc1C(C)C | 4% | 38% | 82.8% (active) | 5% | 24% | 2.75% | 1% | 45% | 72.8% (active) | 4% | 54% | 87.3% (active) | 0% | 54% | 37% | 0% | 68% | 79% (active) |
| C[C@]12CC[C@H]3[C@@H](CCC4=CC(=O)CC[C@@H]43)[C@@H]1CC[C@@H]2OC(=O)N(CCCl)N=O | 44% | 95% (active) | 84.8% (active) | 43% | 97% (active) | 85.3% (active) | 67% | 97% (active) | 83.2% (active) | 68% | 96% (active) | 79% (active) | 72% (active) | 96% (active) | 85.7% (active) | 39% | 94% (active) | 85% (active) |
| N#CS.[Ag] | 11% | 97% (active) | 60.8% | 10% | 98% (active) | 91.7% (active) | 15% | 98% (active) | 75.2% (active) | 27% | 98% (active) | 32.7% | 25% | 98% (active) | 89.5% (active) | -1% | 97% (active) | 89% (active) |
| CC1Oc2cc3c(-c4c(O)cc(O)c5c(O)c6c(cc45)OC(C)C(C)C6=O)c(O)cc(O)c3c(O)c2C(=O)C1C (configuration not stated) | 8% | 85% (active) | 83.1% (active) | -10% | 83% (active) | 84.2% (active) | -2% | 86% (active) | 83% (active) | 30% | 69% | 82.8% (active) | -8% | 81% (active) | 81.2% (active) | 10% | 84% (active) | 84.2% (active) |
| NC(=O)Nc1ccc([As](Sc2ccccc2C(=O)O)Sc2ccccc2C(=O)O)cc1 | -1% | 14% | 15.9% | -3% | -1% | 4.75% | -3% | 10% | 17.3% | -8% | 24% | 28.9% | -8% | 26% | -7.1% | -4% | 8% | 20.1% |
| CCC[CH2][Sn]1([CH2]CCC)[O]CC(Cc2ccccc2)[O]1 (configuration not stated) | 31% | 96% (active) | 85.5% (active) | 22% | 98% (active) | 90.2% (active) | 54% | 98% (active) | 86.9% (active) | 32% | 95% (active) | 84.7% (active) | 55% | 98% (active) | 89.1% (active) | 39% | 97% (active) | 88.5% (active) |

Source: PubChem BioAssay (NCI)
